The record followed here is PubChem BioAssay (NCATS).

Records with an inconclusive call do not appear. Calls of active or inactive are those of the source. The call rests on the fitted dose curve; in most records, active means well fitted curve in the direction sought with a large enough effect; inconclusive means small, poorly fitted or top-dose-only effect, or another doubt; inactive means no such curve, though single readings can be large; an effect the other way counts as inactive or inconclusive.

One assay is described as follows: qHTS of pediatric cancer cell lines to identify multiple opportunities for drug repurposing: Confirmatory screen for DAOY cells (AID 1347114). Further: on the % scale 0 is the no-effect control and ±100 the full control effect; nearly all actives have a fitted effect of over 65% in size. The conditions noted are these: DAOY medulloblastoma cells viability, cytotoxicity qHTS; series mostly up to 45.9 µM; activity change, negative = cytotoxic: at the top concentration. The method in brief: (§1)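 Viability measured as metabolically active cells via CellTiter-Glo luminescence following 48 hours of compound exposure, 11-point dilutions in confirmatory testing. 500-1,000 cells/well plated 5 hours before dosing; controls were DMSO and 2.3 µM bortezomib.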
Consider `Cc1ccccc1-n1c(Cn2ncc3c(N)ncnc32)nc2cccc(C)c2c1=O`, for which the “activity change, negative = cytotoxic” value is -13.8% (inactive).
As for `O=C(N[C@H]1CN2CCC1CC2)c1ccc(Cl)cc1`, the “activity change, negative = cytotoxic” value was -16.2% (inactive).
For `CC(C)N[C@@H]1CCn2c(=O)[nH]c3cccc(c32)[C@@H]1O`, the “activity change, negative = cytotoxic” value was 5.46% (inactive).
`O=C(O)CCCOc1ccc(Cl)cc1Cl`: the “activity change, negative = cytotoxic” value was -11% [at 97.2 µM] (inactive).

The next assay is described as follows: qHTS of pediatric cancer cell lines to identify multiple opportunities for drug repurposing: Confirmatory screen for NB-EBc1 cells (AID 1347115).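 Further: cells exposed to compound for 48 h before the viability read; nearly all actives have a fitted effect of over 45% in size.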 Further: potency means the concentration at half of the fitted maximal effect. On activity change, negative = cytotoxic: on the % scale 0 is the no-effect control and ±100 the full control effect. The settings on record: NB-EBc1 neuroblastoma cells, viability (cytotoxicity); series mostly up to 45.9 µM; activity change, negative = cytotoxic: at the top concentration. The method in brief: (§2)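 Viability after 48 h compound treatment at 37C, 500-1,000 cells/well, read as ATP luminescence with CellTiter-Glo. Primary screens used 11-point (MIPE, 0.78 nM-46 µM) or 8-point (NPC, 0.59 nM-46 µM) final concentrations; follow-up screens used 11-point dilutions.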
Consider `CC(C)(C)C(O)C(Oc1ccc(Cl)cc1)n1cncn1` (configuration not stated), for which the “activity change, negative = cytotoxic” value is 10.8% [at 95.5 µM] (inactive).
On to `CC[C@@]1(O)C(=O)OCc2c1cc1n(c2=O)Cc2cc3ccccc3nc2-1`, for which the Potency is 65.7 nM (active).
For `C[C@@H]1O[C@@H](O[C@@H]2C=C3CC[C@@H]4[C@@H](CC[C@]5(C)[C@H](c6ccc(=O)oc6)CC[C@@]45O)[C@@]3(C)CC2)[C@H](O)[C@H](O)[C@H]1O`, the Potency is 26.1 nM (active).
Same read-out and setting: next, `C[C@@H]1CC[C@@]2(OC1)O[C@H]1C[C@H]3[C@@H]4CC=C5C[C@@H](O[C@@H]6O[C@H](CO)[C@@H](O[C@@H]7O[C@@H](C)[C@H](O)[C@@H](O)[C@@H]7O)[C@H](O)[C@@H]6O[C@@H]6O[C@@H](C)[C@H](O)[C@@H](O)[C@@H]6O)CC[C@]5(C)[C@@H]4CC[C@]3(C)[C@@H]1[C@H]2C`: 16500 nM (active); `CC1=C(O)C(=O)C=C2C1=CC=C1[C@@]2(C)CC[C@@]2(C)[C@@H]3C[C@](C)(C(=O)O)CC[C@]3(C)CC[C@]12C`: 2610 nM (active); `CC(C)(O)C=CC(=O)[C@](C)(O)[C@H]1[C@H](O)C[C@]2(C)[C@@H]3CC=C4[C@@H](C=C(O)C(=O)C4(C)C)[C@]3(C)C(=O)C[C@@]12C`: 3290 nM (active).
Regarding `CC(=O)[O][Hg][c]1ccccc1`, the Potency was 5850 nM (active).
Regarding `O=c1[nH]c2ccc(Cl)cc2c(N[C@@H]2CN3CCC2CC3)c1-c1nc2ccccc2[nH]1`, the Potency is 522 nM (active).
`Cc1ccccc1-n1c(Cn2cnc3c(N)ncnc32)nc2cccc(C)c2c1=O`: the “activity change, negative = cytotoxic” value was 4.2% (inactive).
With `O=C(N[C@H]1CN2CCC1CC2)c1ccc(Cl)cc1`, the “activity change, negative = cytotoxic” value is -4.7% (inactive).
For the compound `CC(C)N[C@@H]1CCn2c(=O)[nH]c3cccc(c32)[C@@H]1O`, the “activity change, negative = cytotoxic” value was -12.3% (inactive).
Regarding `C[C@H]1CCCC=CC2C[C@H](O)C[C@@H]2[C@H](O)C=CC(=O)O1` (some centres not stated), the Potency was 117 nM (active).
Same read-out and setting: next, `O=C(O)CCCOc1ccc(Cl)cc1Cl`: 19400 nM (active).

A further assay in a line: qHTS of pediatric cancer cell lines to identify multiple opportunities for drug repurposing: Confirmatory screen for SJ-GBM2 cells (AID 1347116). Further: nearly all actives have a fitted effect of over 60% in size. Further: potency means the concentration at half of the fitted maximal effect.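 On activity change, negative = cytotoxic: plate controls were DMSO for no effect and bortezomib for full effect.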 The settings on record: SJ-GBM2 glioblastoma cells, viability; series mostly up to 45.9 µM; activity change, negative = cytotoxic: at the top concentration. The method in brief: as §1
Take `CC(C)(C)C(O)C(Oc1ccc(Cl)cc1)n1cncn1` (configuration not stated): the outcome was inactive.
For `CC[C@@]1(O)C(=O)OCc2c1cc1n(c2=O)Cc2cc3ccccc3nc2-1`, the Potency is 104 nM (active).
With `COc1ccc2c(c1)CN(C)CC2c1ccc(Cl)c(Cl)c1` (configuration not stated), the Potency was 1470 nM (active).
Still for that read-out and setting: next, `C[C@@H]1O[C@@H](O[C@@H]2C=C3CC[C@@H]4[C@@H](CC[C@]5(C)[C@H](c6ccc(=O)oc6)CC[C@@]45O)[C@@]3(C)CC2)[C@H](O)[C@H](O)[C@H]1O`: 58.5 nM (active).
Take `CC[C@@H]1[C@@H](C)O[C@@](O)([C@@H](C)[C@H](O)[C@H](C)[C@H]2OC(=O)C=CC=C[C@@H](C)[C@@H]([C@@H](C)[C@@H](O)[C@H](C)[C@@]3(O)C[C@H](O[C@H]4C[C@H](O)[C@H](O)[C@H](C)O4)[C@H](CC)[C@@H](C)O3)OC(=O)C=CC=C[C@@H]2C)C[C@H]1O[C@H]1C[C@H](O)[C@H](O)[C@H](C)O1`: the “activity change, negative = cytotoxic” value is 3.64% (inactive).
As for `CC1=C(O)C(=O)C=C2C1=CC=C1[C@@]2(C)CC[C@@]2(C)[C@@H]3C[C@](C)(C(=O)O)CC[C@]3(C)CC[C@]12C`, the Potency is 2610 nM (active).
`CC(C)(O)C=CC(=O)[C@](C)(O)[C@H]1[C@H](O)C[C@]2(C)[C@@H]3CC=C4[C@@H](C=C(O)C(=O)C4(C)C)[C@]3(C)C(=O)C[C@@]12C`: the Potency was 1650 nM (active).
As to `CC(=O)[O][Hg][c]1ccccc1`, the Potency is 1170 nM (active).
Same read-out and setting: for `O=c1[nH]c2ccc(Cl)cc2c(N[C@@H]2CN3CCC2CC3)c1-c1nc2ccccc2[nH]1` the value was 1040 nM (active); for `CC(C)[C@]12O[C@@H]1[C@@H]1O[C@]13[C@]1(O[C@H]1C[C@@H]1C4=C(CC[C@@]13C)C(=O)OC4)[C@H]2O`, 65.7 nM (active).
Regarding `Cc1ccccc1-n1c(Cn2ncc3c(N)ncnc32)nc2cccc(C)c2c1=O`, the “activity change, negative = cytotoxic” value is -18.8% (inactive).
With `Cc1ccccc1-n1c(Cn2cnc3c(N)ncnc32)nc2cccc(C)c2c1=O`, the “activity change, negative = cytotoxic” value was 20% (inactive).
For `O=C(N[C@H]1CN2CCC1CC2)c1ccc(Cl)cc1`, the Potency was 585 nM (active).
In the case of `CC(C)N[C@@H]1CCn2c(=O)[nH]c3cccc(c32)[C@@H]1O`, the “outcome” value is “inactive [at 45.9 µM]”.
As to `C[C@H]1CCCC=CC2C[C@H](O)C[C@@H]2[C@H](O)C=CC(=O)O1` (some centres not stated), the Potency was 208 nM (active).

The next assay is described as follows: qHTS of pediatric cancer cell lines to identify multiple opportunities for drug repurposing: Confirmatory screen for BT-37 cells (AID 1347117). Further: nearly all actives have a fitted effect of over 55% in size. Further: potency means the concentration at half of the fitted maximal effect.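 On activity change, negative = cytotoxic: plate controls were DMSO for no effect and bortezomib for full effect.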 The conditions noted are these: BT-37 pediatric cancer cells, viability; series mostly up to 45.9 µM; activity change, negative = cytotoxic: at the top concentration. The method in brief:
as §2
For `COc1cc2cc(c1Cl)N(C)C(=O)C[C@H](OC(=O)C(C)C)[C@]1(C)O[C@H]1[C@H](C)[C@@H]1C[C@@](O)(NC(=O)O1)[C@H](OC)C=CC=C(C)C2`, the Potency is 1 nM (active).
As to `CC(C)(C)C(O)C(Oc1ccc(Cl)cc1)n1cncn1` (configuration not stated), the “activity change, negative = cytotoxic” value is 1.72% [at 95.5 µM] (inactive).
Regarding `CC[C@@]1(O)C(=O)OCc2c1cc1n(c2=O)Cc2cc3ccccc3nc2-1`, the Potency is 36.9 nM (active).
The same measure, in the same setting: next, `COc1ccc2c(c1)CN(C)CC2c1ccc(Cl)c(Cl)c1` (configuration not stated): 23300 nM (active).
With `C[C@@H]1O[C@@H](O[C@@H]2C=C3CC[C@@H]4[C@@H](CC[C@]5(C)[C@H](c6ccc(=O)oc6)CC[C@@]45O)[C@@]3(C)CC2)[C@H](O)[C@H](O)[C@H]1O`, the Potency is 13.1 nM (active).
On to `CC[C@@H]1[C@@H](C)O[C@@](O)([C@@H](C)[C@H](O)[C@H](C)[C@H]2OC(=O)C=CC=C[C@@H](C)[C@@H]([C@@H](C)[C@@H](O)[C@H](C)[C@@]3(O)C[C@H](O[C@H]4C[C@H](O)[C@H](O)[C@H](C)O4)[C@H](CC)[C@@H](C)O3)OC(=O)C=CC=C[C@@H]2C)C[C@H]1O[C@H]1C[C@H](O)[C@H](O)[C@H](C)O1`, for which the “activity change, negative = cytotoxic” value is 7.6% (inactive).
`C=CCON=C(C[C@H]1O[C@@H]2O[C@]3(C)CC[C@@H]4[C@H](C)CC[C@@H]([C@H]1C)[C@@]24OO3)[C@H]1O[C@@H]2O[C@]3(C)CC[C@H]4[C@H](C)CC[C@@H]([C@@H]1C)[C@@]24OO3`: the Potency was 147 nM (active).
Still for that read-out and setting: for `Cc1[nH]nc2ccc(-c3cncc(OC[C@@H](N)Cc4c[nH]c5ccccc45)c3)cc12` the value was 1650 nM (active); for `C[C@@H]1CC[C@@]2(OC1)O[C@H]1C[C@H]3[C@@H]4CC=C5C[C@@H](O[C@@H]6O[C@H](CO)[C@@H](O[C@@H]7O[C@@H](C)[C@H](O)[C@@H](O)[C@@H]7O)[C@H](O)[C@@H]6O[C@@H]6O[C@@H](C)[C@H](O)[C@@H](O)[C@@H]6O)CC[C@]5(C)[C@@H]4CC[C@]3(C)[C@@H]1[C@H]2C`, 5220 nM (active).
For the compound `CC1=C(O)C(=O)C=C2C1=CC=C1[C@@]2(C)CC[C@@]2(C)[C@@H]3C[C@](C)(C(=O)O)CC[C@]3(C)CC[C@]12C`, the Potency was 4650 nM (active).
Turning to `CC(C)(O)C=CC(=O)[C@](C)(O)[C@H]1[C@H](O)C[C@]2(C)[C@@H]3CC=C4[C@@H](C=C(O)C(=O)C4(C)C)[C@]3(C)C(=O)C[C@@]12C`, the Potency is 827 nM (active).
On the same count and under the same terms, next, `CC(=O)[O][Hg][c]1ccccc1`: 2330 nM (active); `O=c1[nH]c2ccc(Cl)cc2c(N[C@@H]2CN3CCC2CC3)c1-c1nc2ccccc2[nH]1`: 5850 nM (active).
Still for that read-out and setting: next, `CC(C)[C@]12O[C@@H]1[C@@H]1O[C@]13[C@]1(O[C@H]1C[C@@H]1C4=C(CC[C@@]13C)C(=O)OC4)[C@H]2O`: 36.9 nM (active); `Cc1ccccc1-n1c(Cn2ncc3c(N)ncnc32)nc2cccc(C)c2c1=O`: 293 nM (active).
On to `Cc1ccccc1-n1c(Cn2cnc3c(N)ncnc32)nc2cccc(C)c2c1=O`, for which the “activity change, negative = cytotoxic” value was -17.8% (inactive).
Same read-out and setting: next, `O=C(N[C@H]1CN2CCC1CC2)c1ccc(Cl)cc1`: -15% (inactive); `CC(C)N[C@@H]1CCn2c(=O)[nH]c3cccc(c32)[C@@H]1O`: 0.862% (inactive).
Turning to `C[C@H]1CCCC=CC2C[C@H](O)C[C@@H]2[C@H](O)C=CC(=O)O1` (some centres not stated), the Potency is 92.8 nM (active).
For the compound `O=C(O)CCCOc1ccc(Cl)cc1Cl`, the “activity change, negative = cytotoxic” value is -12% [at 95.5 µM] (inactive).
